Molecules are shown by their SMILES. Screen size: about 190,000 compounds; about 1,300 (0.68%) were called active. Cut-off read from the data, not from the text of the source: active = inhibition above about 50%; inactive = the rest. The sample as a whole holds a higher share of actives than the screen did.

In this experiment the target is Mannose-6-phosphate isomerase (Homo sapiens) (UniProt P34949). Briefly: MPI inhibition at elevated mannose 6-phosphate – biochemical, fluorescence intensity, high mannose 6-phosphate, primary screen (AID 1220). Conditions: recombinant PMI enzyme, coupled fluorescence intensity; at 20 µM; hits give high values.
Sequence of Mannose-6-phosphate isomerase (Homo sapiens) (P34949 whole entry, looked up): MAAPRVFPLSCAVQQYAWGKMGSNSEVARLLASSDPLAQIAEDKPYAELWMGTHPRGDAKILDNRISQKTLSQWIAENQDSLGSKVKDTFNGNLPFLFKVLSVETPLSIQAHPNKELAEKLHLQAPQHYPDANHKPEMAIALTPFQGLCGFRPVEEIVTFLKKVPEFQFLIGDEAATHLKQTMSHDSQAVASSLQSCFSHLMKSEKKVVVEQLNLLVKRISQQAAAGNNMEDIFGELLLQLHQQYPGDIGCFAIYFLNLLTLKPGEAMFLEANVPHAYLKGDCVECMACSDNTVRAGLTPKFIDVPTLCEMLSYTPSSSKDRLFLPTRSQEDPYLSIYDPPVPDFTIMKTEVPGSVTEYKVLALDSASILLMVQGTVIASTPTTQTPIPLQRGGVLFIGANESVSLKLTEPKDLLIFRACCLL
The inhibition is the change of the read-out against control, counted positive when it falls. Take `Cc1ccc(C(C)C)c(OC(=O)/C=C/c2ccccc2)c1`: the inhibition was 6.5% (inactive). On to `O=[N+]([O-])c1ccc(O)c(C=Nc2cccc3ncccc23)c1`, for which the inhibition was 52.5% (active). On to `COc1ccc(C2=NN(c3nc(C)cc(C)n3)C(=O)C2)cc1`, for which the inhibition was 51.6% (active). As for `O=C(Nc1cccc(NC(=O)C2CCCO2)c1)c1ccco1` (stereo unspecified), the inhibition is 13.7% (inactive). As to `COc1ccc2c([N+](=O)[O-])c(Cl)[nH]c2c1`, the inhibition was 67.9% (active).

As for `COc1ccc(OC)c(NC(=S)NCC(c2cccnc2)N2CCOCC2)c1` (stereo unspecified), the inhibition was 2.4% (inactive). As to `O=[N+]([O-])c1cc(C=Nc2ccc3ccccc3c2)ccc1Br`, the inhibition is 51.5% (active). For `CCOC(=O)c1ccc(CN(Cc2ccc(C)cc2)S(=O)(=O)c2cccc([N+](=O)[O-])c2)cc1`, the inhibition was -10% (inactive). As for `COc1cc(C(=O)Oc2c(CN3CCOCC3)cc(Cl)c3cccnc23)cc(OC)c1OC`, the inhibition is 35.9% (inactive). On to `NC(=O)c1ccc(C(=O)c2ccc([N+](=O)[O-])cc2)cc1`, for which the inhibition is -7.6% (inactive). In the case of `CC(=O)c1cccc(NC(=O)/C(=C\c2cccnc2)NC(=O)c2ccco2)c1`, the inhibition was -6.2% (inactive). To `CC(C)=CCN1CCN(Cc2cnc(N3CCOCC3)s2)CC1CCO` (stereo unspecified) belongs -6.5% (inactive).

In the case of `COn1c(C)c(C(C)=O)c2c3nonc3ccc21`, the inhibition is 58% (active).

As for `Cc1ccccc1CN(C)CC(=O)Nc1c(C)cccc1C(C)C`, the inhibition is 0.5% (inactive). For the compound `Cc1cccc(NC2=C(NC(=O)c3ccccc3)C(=O)c3ccccc3C2=O)c1`, the inhibition was 6.2% (inactive). On to `OC(COc1ccc2c(c1)OCO2)CN1CCN(c2ccc(F)cc2)CC1` (stereo unspecified), for which the inhibition is -1% (inactive). The same measure for `Cc1ccccc1CSCC(=O)c1c(N)n(C)c(=O)n(C)c1=O`: 6.8% (inactive). With `O=C(CCc1c[nH]c2ccccc12)NCc1ccco1`, the inhibition is -5.8% (inactive). The same measure for `CCCN(CCC)CCNC(=O)CCC(=O)Nc1ccc2nc(N3CCN(C)CC3)cc(C)c2c1`: 42.5% (inactive); for `O=C(c1ccco1)N1CCN(C(c2ccc(F)cc2)c2nnnn2Cc2cccs2)CC1` (stereo unspecified): -6% (inactive).

In the case of `Cc1cc(-c2[nH]nc3c2C(c2ccc(Cl)cc2)C(C#N)=C(N)O3)c(C)s1` (stereo unspecified), the inhibition is 26.2% (inactive).

`N#CC(=C=[N-])C1=C(C#N)C(c2ccccc2F)C([n+]2ccccc2)C(O)(C2CC2)N1` (stereo unspecified): the inhibition is 21.1% (inactive). As to `CSCCNC(=O)c1ccc(OC2CCN(CCc3ccccc3)CC2)cc1`, the inhibition was -9.3% (inactive).

Take `CCC(C)C(=O)Nc1ncc2c(n1)CC(c1cccs1)CC2=O` (stereo unspecified): the inhibition is -1.8% (inactive). On to `COc1ccc(Nc2nnc(Cc3ccc(Cl)cc3)c(=O)[nH]2)c(OC)c1`, for which the inhibition was 19.1% (inactive).

For `O=[N+]([O-])c1ccc(/C=N/N=C/c2ccc([N+](=O)[O-])o2)o1`, the inhibition is 24.5% (inactive). Turning to `COc1ccccc1NC(c1cccnc1)c1ccc2cccnc2c1O` (stereo unspecified), the inhibition is 51.7% (active). Turning to `CC(C)Cc1nc2oc3c(N4CCN(CCO)CC4)ncnc3c2c2c1CCCC2`, the inhibition was 2% (inactive). On to `NS(=O)(=O)c1ccc(CCNC(=O)COC(=O)/C=C/c2ccc(Cl)cc2)cc1`, for which the inhibition is 0.2% (inactive).

Regarding `O=C(CNC(=O)/C(=C\c1ccc(F)cc1)NC(=O)c1ccccc1)OCc1ccccc1`, the inhibition is 0.8% (inactive). In the case of `CC1=Nc2ncnn2C(c2ccccc2)/C1=N\O` (stereo unspecified), the inhibition is -9.4% (inactive). Consider `CC1(C)CC(=O)C2=C(C1)OC(N)=C(C#N)C2c1ccccc1[N+](=O)[O-]` (stereo unspecified), for which the inhibition was 47.5% (inactive). For `CC1(c2ccccc2)CC2CC(c3ccccc3)N1O2` (stereo unspecified), the inhibition is -7.9% (inactive). `CC(=O)NC(c1ccccc1)c1cc([N+](=O)[O-])c2cccnc2c1O` (stereo unspecified): the inhibition is 58% (active). The same measure for `CNS(=O)(=O)c1cc(C(=O)OCC(=O)NC2CCCc3ccccc32)ccc1Cl` (stereo unspecified): 9.4% (inactive); for `COc1ccc(NC(=O)C(c2cc3c(cc2[N+](=O)[O-])OCO3)N(C)c2ccccc2)cc1` (stereo unspecified): 43.1% (inactive); for `CCN(CC(=O)Nc1ccc2c(c1)OCCO2)CC(=O)Nc1ccc2c(c1)OCO2`: 5.7% (inactive).

Turning to `CNC(=O)/C(C#N)=C/c1ccc(-c2ccc(OC)cc2[N+](=O)[O-])o1`, the inhibition was 29.2% (inactive).

Take `COc1ccc([N+](=O)[O-])cc1NC(=O)CC(C)c1ccccc1` (stereo unspecified): the inhibition is 14.4% (inactive). For `O=C(O)C1C2CCC(O2)C1C(=O)Nc1ccc(O)cc1` (stereo unspecified), the inhibition is 54.4% (active). Regarding `O=C(NNC(=O)C1CC(c2cccnc2)=NO1)Nc1ccccc1F` (stereo unspecified), the inhibition was -6.2% (inactive). Take `Cc1ccc(CN(Cc2cc3cc4c(cc3[nH]c2=O)OCCO4)Cc2nnnn2Cc2ccco2)cc1`: the inhibition was 17.2% (inactive). With `CCOC(=O)C1CCCN(C(=O)c2cn(CC)c(=O)c3cc(OC)c(OC)cc23)C1` (stereo unspecified), the inhibition was -1.3% (inactive). To `O=C(Cc1ccc(Cl)cc1)Nc1cccc(S(=O)(=O)Nc2ccccc2F)c1` belongs 10.4% (inactive); to `COc1ccc(CN(Cc2cc3cc(OC)c(OC)cc3[nH]c2=O)C(=O)NC2CCCCC2)cc1`, 0.5% (inactive); to `FC(F)(F)c1cccc(NC(=S)NC(c2ccccc2)c2ccccc2)c1`, -5.4% (inactive). The same measure for `CCOc1cc(NC(=S)NCCOC)c(OCC)cc1NC(=O)c1ccco1`: 22.6% (inactive); for `Cc1cccc(N=C2NC(=O)c3cc([N+](=O)[O-])ccc32)c1`: 0.2% (inactive).

As for `O=C(NC12CC3CC(CC(C3)C1)C2)c1cc2nc(-c3ccco3)cc(C(F)(F)F)n2n1`, the inhibition was 7.3% (inactive). As to `Cc1cc(C)c2c(N)c3cccc(C)c3nc2n1`, the inhibition is 5.4% (inactive). On to `CCOP(=O)(OCC)C(Nc1ccccn1)c1ccccc1` (stereo unspecified), for which the inhibition is -3.9% (inactive). `CC(=O)c1coc2c1cc(O)c1ccccc12`: the inhibition was 4.7% (inactive). To `CCCC(=O)NC(c1ccco1)c1c(O)ccc2ccccc12` (stereo unspecified) belongs 33.6% (inactive).

With `N#CC1=C(N)Oc2c(ccc3ccccc23)C1c1ccsc1` (stereo unspecified), the inhibition was 53.2% (active). `CC[n+]1c(/C=C/N(C)c2ccccc2)oc2ccccc21`: the inhibition was 36.4% (inactive).

On to `N#CC(C#N)=C1C=C2C=C(N3CCOCC3)CCC2CC1` (stereo unspecified), for which the inhibition was 55.3% (active).

Turning to `CC1CCC/C(=C\Nc2ccc(C(=O)O)cc2)C1=O` (stereo unspecified), the inhibition is 25.7% (inactive). The same measure for `NC(=O)C1CCN(C(=O)C2CCN(S(=O)(=O)c3ccccc3)CC2)CC1`: 5% (inactive); for `CCOC(=O)N1CCN(S(=O)(=O)c2cccc3cccnc23)CC1`: -12.8% (inactive).

In the case of `CO[C@H]1C=CO[C@@]2(C)Oc3c(C)c(O)c4c(O)c(c5c(nc6cc(C)ccn65)c4c3C2=O)NC(=O)C(C)=CC=C[C@H](C)[C@H](O)[C@@H](C)[C@@H](O)[C@@H](C)[C@H](OC(C)=O)[C@@H]1C`, the inhibition is 32.2% (inactive). The same measure for `CCN1C(=O)/C(=C\C=C2/C=CC=CN2CC)SC1=S`: 65.6% (active); for `COCCCNC(=S)NNC(=O)c1ccc(S(=O)(=O)N2CCC(C)CC2)cc1`: -5.4% (inactive); for `CC(=O)Nc1ccc(N=Cc2ccc(OCc3ccccc3)cc2)cc1`: 10.3% (inactive). For `COc1ccc(Cn2nnc3c(=O)[nH]c(C4CCCN(C(=O)c5ccccc5)C4)nc32)cc1` (stereo unspecified), the inhibition is -5.4% (inactive).

Regarding `O=C(O)c1ccccc1SCC(=O)N1CCc2ccccc21`, the inhibition was -1.8% (inactive).

Consider `COc1cc(OC)c(NC(=O)CC(C)=O)cc1Cl`, for which the inhibition was 26.6% (inactive). Take `CC1CCCCC1NCc1cccc([N+](=O)[O-])c1` (stereo unspecified): the inhibition is 2.2% (inactive). As for `N#Cc1c2c(c(NCc3ccco3)n3c1nc1ccccc13)CCC2`, the inhibition is 50.2% (active).

`Nc1ccc2c3c(cccc13)CC2`: the inhibition was 64.4% (active). Turning to `Cc1cc(NC(=O)CN2C(=O)/C(=C/c3cccc(Br)c3)SC2=S)no1`, the inhibition is -9.8% (inactive). Consider `COc1ccc2c(c1)c1ncn(Cc3ccco3)c(=O)c1n2C`, for which the inhibition was 0.7% (inactive).

For the origin of these results see PubChem BioAssay AID1220 (Sanford-Burnham Center for Chemical Genomics, 2008).
